What is called viability is the share of living cells, or the viability signal relative to a control.

Several values for one entry are separate records, joined by “and”; a condition that tells them apart may be missing. Equal values may be shown once. Activity calls are given as the source filed them. Cut-off read from the data, not from the text of the source: active = parasite load remaining mostly below about 12% (no sharp cut-off); inactive = mostly above about 10%. Numbered stars: 1 amine (or outer) side, 2 acyl side, 3 side chain; on linkers, the order of the positions; unused ones are H or OH. Bridge positions count the residues as written; N and C are the ends. Square brackets hold non-standard residues; d marks the D form. Peptide text beside a SMILES is read from it. * marks the point of attachment. ξ: configuration not given here. ΔAla(Z-3-ureido) = NC(=O)N/C=C(\N)C(=O)O; X2 = NC1=NCCC(C(N[*:1])C(=O)[*:2])N1; ξβ3hOrn = NCCCC(N)CC(=O)*; Dap = NC[CH](N)C(=O)O

The results in this text go back to PubChem BioAssay.

Assay [1] is described as follows: inhibitors of polyQ protein aggregation (AID 1604). The note with it: polyglutamine-induced protein aggregation inhibition assay; stronger effect = higher value; tested at 2.5 µM.
Assay [2] in a line: enhancers of glutamate uptake in motor neurons, MN-1 cell line (AID 1612).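 Note: tested at 1 µM final; 0% = mean of DMSO vehicle wells on each plate; positive means more glutamate uptake than control and negative means less.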 The note with it: MN-1 motor neuron cells, stronger effect = higher value.
Assay [3] in a line: reducers of polyQ inclusions in PC12 cells, cell-based, NGF-treated PC12, GFPQ80 (AID 1614).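 Note: lower means fewer inclusions and 0 means no inclusions at all.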 The following applies: PC12 NGF-treated GFP-polyQ80 inclusion reduction.
The nature of assay [4]: suppressors of polyglutamine aggregation in yeast, 75Q-TubH (AID 1616). The note with it: S. cerevisiae 75Q-TubH polyglutamine aggregation suppression; stronger effect = higher value.
The nature of assay [5]: liver-stage malaria parasite growth inhibition, primary screen, cell-based, HepG2, luciferase luminescence, HepG2 viability (AID 624349).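 Note: 100% = mean of DMSO negative control wells on the same plate.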 The note with it: P. berghei liver stage in HepG2, luciferase luminescence, concentration not given here; parasite load remaining: stronger effect = lower value; viability: measured here: HepG2 viability without parasites.

As to `CC(=O)OCC(=O)[C@@]1(O)CC[C@H]2C3CCC4=CC(=O)CCC4(C)[C@@]3(F)[C@@H](O)CC21C` (some centres undefined), in assay [1], the inhibition of aggregation amounted to 88.9%. In assay [2], the glutamate uptake change was 7.44%. In addition, the inclusion score in assay [3] turned out to be 2. The molecule also had an aggregation suppression score in assay [4] of 1.14.

Turning to `NCCCCC(N)C(=O)NC(Cc1c[nH]c2ccccc12)C(=O)NC(CCCCN)C(=O)O` (stereo not drawn) (H-Lys-Trp-Lys-OH; configuration not given here), the inhibition of aggregation in assay [1] stood at 83.9%. Further, the glutamate uptake change in assay [2] was found to be 46.5%. In assay [3], this molecule showed an inclusion score of 2. Also, in assay [4], the aggregation suppression score is 1.18.

Regarding `CCN(CCCc1ccccc1)CCCc1ccccc1` (tested in a mixture with another compound), the inhibition of aggregation in assay [1] is 31.7%. In addition, the glutamate uptake change in assay [2] is 20.1%. Moreover, the inclusion score in assay [3] turned out to be 2. In assay [4], this molecule came in with an aggregation suppression score of 1.65.

As to `C[C@]12CCC3c4ccc(OC(=O)CCC(=O)O)cc4CCC3C1CCC2=O` (some centres undefined), the inhibition of aggregation in assay [1] turned out to be 33.3%. For the same molecule, the glutamate uptake change in assay [2] was -14.3%. Besides, the inclusion score in assay [3] amounted to 2. The same molecule displayed an aggregation suppression score in assay [4] of 0.711.

`NC[C@@H]1O[C@H](OC2[C@@H](O)[C@H](O[C@@H]3[C@H](N)[C@@H](O)C[C@H](N)[C@H]3O[C@H]3O[C@H](CO)[C@@H](O)[C@H](O)[C@H]3N)O[C@@H]2CO)[C@H](N)[C@@H](O)[C@@H]1O` (some centres undefined): the inhibition of aggregation in assay [1] was 16.8%. Besides, the glutamate uptake change in assay [2] came out at 21.4%. In assay [3], this molecule showed an inclusion score of 2. In assay [4], the aggregation suppression score came to 0.564.

`CC(CNC(=O)c1ccccc1)C(=O)OCC(=O)[C@@]12OC(C)(C)O[C@@H]1CC1C3CCC4=CC(=O)C=C[C@]4(C)[C@@]3(F)[C@@H](O)C[C@@]12C` (some centres undefined): in assay [1], the inhibition of aggregation is 100%. Further, the glutamate uptake change in assay [2] amounted to 4.01%. Moreover, in assay [3], the inclusion score worked out at 2.5. The same molecule yielded an aggregation suppression score in assay [4] of 1.21.

For `C[C@@H]1OC(Oc2c(-c3ccc(O)c(O)c3)oc3cc(O)cc(O)c3c2=O)[C@H](O)[C@H](O)[C@H]1O` (some centres undefined), the inhibition of aggregation in assay [1] is 72.2%. Besides, the glutamate uptake change in assay [2] was -4.44%. The same molecule displayed an inclusion score in assay [3] of 2. The aggregation suppression score in assay [4] was 1.5.

As for `CC(C)CC1NC(=O)CNC1=O` (centres undefined), in assay [1], the inhibition of aggregation was -30.2%. Besides, the glutamate uptake change in assay [2] was -1.97%. This molecule also registered an inclusion score in assay [3] of 2. This molecule also displayed an aggregation suppression score in assay [4] of 0.832.

Turning to `CCC(=O)c1ccc2c(c1)N(CC(C)N(C)C)c1ccccc1S2` (centres undefined), in assay [1], the inhibition of aggregation stood at 69.7%. For the same molecule, the glutamate uptake change in assay [2] was -2.12%. Moreover, in assay [4], the aggregation suppression score was determined as 1.33.

Consider `CC(=O)N[C@@H](Cc1c[nH]c2ccccc12)C(=O)O`, for which the inhibition of aggregation in assay [1] came to 74.4%. Moreover, in assay [2], the glutamate uptake change worked out at 9.72%. This molecule displayed an inclusion score in assay [3] of 2. In assay [4], this molecule yielded an aggregation suppression score of 1.31. In assay [5], the parasite load remaining was 106% (inactive) and the viability was determined as 70.5%.

Consider `CC(=O)OCC(=O)[C@@]12OC(C)(C)O[C@@H]1C[C@H]1C3C[C@H](F)C4=CC(=O)C=CC4(C)[C@@]3(F)[C@@H](O)C[C@@]12C` (some centres undefined), for which the inhibition of aggregation in assay [1] worked out at 85.9%. Besides, the glutamate uptake change in assay [2] was 13.8%. The molecule further returned an inclusion score in assay [3] of 2. The molecule also registered an aggregation suppression score in assay [4] of 0.953.

On to `COC(=O)C(C)C[N+](C)(C)C` (centres undefined), for which, in assay [1], the inhibition of aggregation was determined as 60.6%. Further, the glutamate uptake change in assay [2] is 0.97%. The molecule also gave an inclusion score in assay [3] of 2. For the same molecule, the aggregation suppression score in assay [4] was determined as 1.5.

As to `COC(=O)/C(=C1\OC(=O)C(c2ccccc2)C1=O)c1ccccc1` (centres undefined), the inhibition of aggregation in assay [1] was 31.4%. The glutamate uptake change in assay [2] stood at 6.01%. In addition, the inclusion score in assay [3] worked out at 2. The aggregation suppression score in assay [4] was determined as 0.0212.

For `CC12CCC(CC1=O)C2(C)C` (centres undefined), the inhibition of aggregation in assay [1] stood at 43.2%. Also, the glutamate uptake change in assay [2] is 5.12%. This molecule showed an inclusion score in assay [3] of 2. The molecule further gave an aggregation suppression score in assay [4] of 1.49.

`CC1(C)O[C@@H]2CC3C4CCC5=CC(=O)CCC5(C)C4(F)C(O)CC3(C)[C@]2(C(=O)CCl)O1` (some centres undefined): in assay [1], the inhibition of aggregation was 79.5%. Besides, the glutamate uptake change in assay [2] came out at 12.8%. Besides, in assay [3], the inclusion score is 2. Further, in assay [4], the aggregation suppression score was found to be 1.1. Besides, in assay [5], the parasite load remaining was 190% (inactive) and the viability amounted to 88.4%.

`O=C(Cc1cccs1)NC1C(=O)N2C(C(=O)[O-])=C(C[n+]3ccccc3)CSC12` (centres undefined): the inhibition of aggregation in assay [1] came out at 59%. In assay [2], the glutamate uptake change was -13.7%. In addition, the inclusion score in assay [3] was found to be 2. The aggregation suppression score in assay [4] was found to be 1.45. In assay [5], the parasite load remaining is 179% (inactive) and the viability amounted to 74.4%.

`OCc1cc2c(cn1)[nH]c1ccccc12`: in assay [1], the inhibition of aggregation is -1.27%. For the same molecule, the glutamate uptake change in assay [2] was 17.8%. In assay [3], this molecule registered an inclusion score of 2. Further, the aggregation suppression score in assay [4] is 1.28.

In the case of `NCCCC(N)CC(=O)NCC1NC(=O)C(CO)NC(=O)C(N)CNC(=O)C(C2CCN=C(N)N2)NC(=O)/C(=C/NC(N)=O)NC1=O` (stereo not drawn) (H-[Dap]S[Dap](ξβ3hOrn)[ΔAla(Z-3-ureido)][X2]; lactam 1-C; configuration not given here), the inhibition of aggregation in assay [1] is -24.2%. Also, the glutamate uptake change in assay [2] turned out to be 13.7%. Besides, in assay [3], the inclusion score turned out to be 1. In addition, in assay [4], the aggregation suppression score stood at 0.882.

Consider `CC(=O)CCC1C2=NC(=C\C3=NC(=C(/C)C4=NC(C)(C5[N-]/C(=C\2C)C(C)(CCC(=O)NCC(C)OP(=O)(O)O[C@@H]2[C@@H](CO)OC(n6cnc7cc(C)c(C)cc76)[C@@H]2O)C5CC(N)=O)C(C)(CC(N)=O)C4CCC(N)=O)/C(C)(CC(N)=O)C3CCC(N)=O)/C1(C)C.[CH2-][C@H]1OC(n2cnc3c(N)ncnc32)[C@H](O)[C@@H]1O.[Co+2]` (some centres undefined), for which the inhibition of aggregation in assay [1] was determined as 44.4%. For the same molecule, the glutamate uptake change in assay [2] came to 14.2%. The same molecule registered an aggregation suppression score in assay [4] of 1.42.

For the molecule `Fc1ccc(C(c2ccccc2)(c2ccccc2F)n2ccnc2)cc1` (centres undefined), the glutamate uptake change in assay [2] was 5.37% and 7.94%. The same molecule displayed an inclusion score in assay [3] of 2. Moreover, the aggregation suppression score in assay [4] was 1.35 and 0.117.

Take `CC(C)[C@@H](C)/C=C/[C@@H](C)C1CC[C@H]2/C(=C/C=C3\C[C@@H](O)CC[C@@H]3C)CCC[C@]12C` (some centres undefined): the inhibition of aggregation in assay [1] was found to be 83.3%. Besides, in assay [2], the glutamate uptake change was -13.9%. The molecule also displayed an aggregation suppression score in assay [4] of 0.578.

As to `COc1cccc(C(=O)c2ccccc2O)c1O`, the inhibition of aggregation in assay [1] amounted to 85.8%. In assay [2], the glutamate uptake change is -9.84%. The aggregation suppression score in assay [4] came to 0.104.
